Measurements published in the supplement of paper PMC13380429.

System: Vero E6 infected with SARS-CoV-2
Assay: inhibition of SARS-CoV-2 cytopathic effect; higher = more antiviral protection, active = above 15
Settings: 1 nM; 48 h

SMILES | inhibition of SARS-CoV-2 cytopathic effect
Cc1ccc(C(=O)c2ccc(CC(=O)O)n2C)cc1 [tolmetin] | -2.48% (inactive)
COc1cccc(-c2cc(=O)c3ccccc3o2)c1N | 1.12% (inactive)
CC(=O)O[C@]1(C(C)=O)CC[C@H]2[C@@H]3C=C(C)C4=CC(=O)CC[C@@H]4[C@H]3CC[C@@]21C [nomegestrol-acetate] | -1.8% (inactive)
O=C1CN(/N=C/c2ccc([N+](=O)[O-])o2)C(=O)N1 [nitrofurantoin] | -0.06% (inactive)
COc1cc2nccc(Oc3ccc(NC(=O)Nc4ccc(F)cc4F)c(F)c3)c2cc1OC | -0.54% (inactive)
CS(=O)(=O)N(Cc1ccco1)C[C@@H](O)Cn1c2ccccc2c2ccccc21 | 3.16% (inactive)
C/C=C1\[C@H]2C=C(C)C[C@]1(N)c1ccc(=O)[nH]c1C2 [(-)-Huperzine A] | 0.37% (inactive)
CC(=O)N(O)C/C=C/c1cccc(Oc2ccccc2)c1 | 2.1% (inactive)
CCOC1O[C@H]([C@@H](COCc2ccccc2)OCc2ccccc2)[C@H](OCc2ccccc2)[C@H]1O (stereo not given in full) [tribenoside] | -7.21% (inactive)
CCS(=O)(=O)N1CCN(c2ccc(Nc3ncc(C(N)=O)c(NC4CC4)n3)cc2)CC1 | -1.63% (inactive)
Cc1ccc(-c2ncc[nH]2)cc1NC(=O)c1ccc(OCc2ccccn2)cc1 | -1.02% (inactive)
C[C@]12CC[C@H](O)CC1=CC[C@@H]1[C@@H]2CC[C@]2(C)C(c3cccnc3)=CC[C@@H]12 [Abiraterone (CB-7598)] | 2.77% (inactive)
CC(C)(C)c1ccc(O)cc1 [4-tert-butylphenol] | -0.71% (inactive)
CC(=O)OCC(=O)[C@@]1(O)CC[C@H]2[C@@H]3CCC4=CC(=O)CC[C@]4(C)[C@H]3C(=O)C[C@@]21C [cortisone-acetate] | -0.91% (inactive)
O=C1OC(OC(=O)c2cccnc2Nc2cccc(C(F)(F)F)c2)c2ccccc21 (stereo not given) [talniflumate] | 2.12% (inactive)
N#Cc1ccc(N(Cc2ccc(Br)cc2)n2cnnc2)cc1 | 1.03% (inactive)
NC(=S)N/N=C/c1coc2ccccc2c1=O.[Cl][Cu][Cl] | 0.84% (inactive)
Cc1nc(C#Cc2ccnc(Cl)c2)c(C)n1-c1ccc(F)cc1 [basimglurant] | -0.13% (inactive)

SMILES | inhibition of SARS-CoV-2 cytopathic effect
CCCCC(=O)O[C@H]1CC[C@H]2[C@@H]3CCc4cc(O)ccc4[C@H]3CC[C@]12C | -0.93% (inactive)
C[N+](C)(C)CCOC(=O)CCC(=O)OCC[N+](C)(C)C [succinylcholine-chloride] | 2.27% (inactive)
Cc1cc(C)cc(OCC2CNC(=O)O2)c1 (stereo not given) [metaxalone] | -1.78% (inactive)
CC(C(=O)O)c1ccc(C(=O)c2cccs2)cc1 (stereo not given) [suprofen] | 2.14% (inactive)
Cc1cccc(C)c1NC1=NCCCS1 [xylazine] | 1.43% (inactive)
CC1=C(C(=O)O)N2C(=O)[C@@H](NC(=O)[C@H](N)c3ccc(O)cc3)[C@H]2SC1 [cefadroxil] | 1.06% (inactive)
N=C(NCc1ccc(Cl)cc1)SCCCc1c[nH]cn1 [clobenpropit] | 1.58% (inactive)
N#Cc1ccccc1-c1cc(-c2ccccn2)cn(-c2ccccc2)c1=O [Perampanel] | 2.02% (inactive)
C/C(=C\c1csc(C)n1)[C@@H]1C[C@@H]2O[C@]2(C)CCC[C@H](C)[C@H](O)[C@@H](C)C(=O)C(C)(C)[C@@H](O)CC(=O)N1 [ixabepilone] | -3.63% (inactive)
COc1ccc2c(Oc3ccc(NC(=O)c4c(C)n(CC(C)(C)O)n(-c5ccccc5)c4=O)nc3)ccnc2c1 | 2.46% (inactive)
COC(=O)C1=CCCN(C)C1 [arecoline] | 1.27% (inactive)
COc1cc([S+](C)[O-])ccc1-c1nc2cccnc2[nH]1 (stereo not given) [sulmazole] | -0.6% (inactive)
O=C(O)CCN(O)C(=O)CCCCCCCCC1CC1 | 2.3% (inactive)
N=C1N[C@H]2[C@H](CS[C@H]2CCCCC(=O)O)N1 [2-iminobiotin] | -0.5% (inactive)
Cc1cc(O)ccc1Cl [chlorocresol] | -0.46% (inactive)
CC(C)(Oc1ccc(CCNC(=O)c2ccc(Cl)cc2)cc1)C(=O)O [bezafibrate] | -1.42% (inactive)
O=C(O)C1=CCNCC1 [isoguvacine] | 0.65% (inactive)
